Test results reported in PubChem BioAssay (NCI).
This is part of a sample that, as a whole, favours compounds with a hit. Of some 83,000 tested, about 20% had one in any assay.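 Treatment: one concentration, 48 hours, 96-well format. Scoring: percent growth, with anything below 10 considered active.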 Unmarked numbers belong to inactive results. Active and inactive are the calls of the source.

Each compound was assayed on A549/ATCC NSCLC (assay: NCI-60 one-dose screen, 48 h (100 = growth as untreated, 0 = no growth, -100 = all killed)). Conditions: 10 µM unless noted.
Method: Growth inhibition of the A549/ATCC human Non-Small Cell Lung tumor cell line is measured as a screen for anti-cancer activity. Cells are grown in 96 well plates and exposed to the test compound for 48 hours. Compounds are tested at a single concentration, which is 10^-5 M for most compounds. The reported endpoint is percent growth (GI% or GIPRCNT), where numbers from 0 - 100% represent growth inhibition, and numbers from -100% - 0 represent cell death. For example, a value of 40 represents 60% growth inhibition. A value of 0 means no net growth occurred over the course of the experiment. A value of -40 indicates 40% of cells at the beginning of the experiment died by the end of the experiment. A value of -100 means all cells are dead at the end of the experiment.
NCI-60 Human Tumor Cell Lines Screen was performed using the standard one-dose NCI protocol, which is described in more detail at https://dtp.cancer.gov/discovery_development/nci-60/default.htm.
Compounds with GIPRCNT values below 10 were considered active. Activity score was based on GIPRCNT using the following formula: […]
Score is 0 for GIPRCNT values of 100 or above, 50 for GIPRCNT values of 0, and 100 for GIPRCNT values of -100.
For `Oc1ccc(C(c2ccc(O)cc2)c2ccc(Cl)cn2)cc1`, the growth was 52.1%. `COc1ccc(NC(=O)CSc2oc(-c3ccccc3)nc2S(=O)(=O)c2ccc(Cl)cc2)c(OC)c1` was tested, and the growth was 49.2%. `O=c1c(/C=C/c2c(O)ccc3ccccc23)nnc2sc(-c3cccc([N+](=O)[O-])c3)nn12` was tested, and the growth was 45.7%. `CC1=C([Se]CC(OC(=O)[C@@H](CO)NC(=O)OC(C)(C)C)C(=O)NCCCCCC(=O)OCc2ccccc2)C(=O)c2ccccc2C1=O` (stereo not given in full) was tested, and the growth was -24% (active). Work on `Cc1ccc(NC(=O)c2ccc(Nc3ncnc4c3cnn4-c3cccc(F)c3)cc2)cc1` yielded a growth of 99.9%. For `CC1=NN(c2cccc(Cl)c2)C(=O)/C1=C\C=C\c1ccccc1`, the growth was 94.5%. For `COc1c(O[C@@H]2OC(CO)[C@H](O)[C@H](O)C2O)cc2oc3cc(O)c(CC=C(C)C)c(O)c3c(=O)c2c1CC=C(C)C` (stereo not given in full), the growth was 97.4%. In the case of `COc1ccc2c(O)cc3c(c2c1)[C@H](CCl)CN3C(=O)c1cc2cc(NC(=O)CCN3CCOCC3)ccc2[se]1`, the growth was -29.5% (active). Compound `N/C(=N\c1nc2ccccc2s1)NC(=O)Nc1ccccc1` has a growth of 39%. `CN(C)CC1C(=O)O[C@H]2[C@H]1CC/C(COC(=O)NCc1ccc(Cn3c(=O)sn(CCCI)c3=O)cc1)=C\CC[C@@]1(C)O[C@@H]21` (stereo not given in full) gave a growth of 101%. For `COc1ccc2c(c1)c(-c1nc(-c3cn(C)c4ccncc34)cs1)cn2C`, the growth was 2.44% (active). Compound `CC(C)(C)n1cc(-c2ccnc(NCCNS(=O)(=O)c3ccc(Br)cc3)c2)c(-c2cccc(O)c2)n1` has a growth of 28.9%. In the case of `CNC(=O)c1cc(Oc2ccc3nc(NC(=O)Nc4ccc(F)cc4F)sc3c2)ccn1`, the growth was 44.8%. In the case of `COc1ccc(-c2ccc(-c3ccc(C(=N)N)o3)o2)cc1`, the growth was 1.8% (active). `COC(=O)[C@@H](Cc1c[nH]c2ccccc12)NC[C@@H](O)CN1C(=O)/C(=C\c2cc(OC)c(OC)c(OC)c2)c2ccccc21` gave a growth of 67.2%. `COc1cc(NC(=O)c2cncnc2Nc2ccc3c(ccn3Cc3cccc(F)c3)c2)cc(OC)c1` showed a growth of 40.4%. In the case of `CCOC(=O)c1cc(C(=O)c2cc(OC)cc(OC)c2)n2ncccc12`, the growth was 35.3%. `COc1cc2cc(Oc3ccc(NC(=O)Nc4ccc(Cl)c(Cl)c4)cc3)c(C)nc2cc1OCCN1CCCCC1` gave a growth of 86.9%. `O=c1ccc2nc(-c3ccccc3)nn(-c3ccccn3)c-2c1` showed a growth of 103%. Work on `COc1cc(OCc2cccc(-c3ccc4c(c3)OCCO4)c2C)cc(OC)c1C=O` yielded a growth of 69%. `Cc1ccc(S(=O)(=O)c2nc(-c3ccccc3)oc2S(C)=O)cc1` (stereo not given) was tested, and the growth was 69.8%. `COc1cccc(-c2cc(-c3ccc(Nc4nc(Nc5ccc(Cl)cc5)nc(Nc5ccc(Cl)cc5)n4)cc3)nc(N)c2C#N)c1` showed a growth of 43%. In the case of `Cc1ccc(C(=O)Nc2ccc(CN3CCN(C)CC3)c(C(F)(F)F)c2)cc1C#Cc1cnc(N)c2ccccc12`, the growth was -65.7% (active). `CCOC(=O)c1ccc2c(c1)[n+](=O)c(C(C)=O)c(C(F)(F)F)n2[O-]` showed a growth of 19.2%. Work on `C#CCOc1cccc(Nc2c(Cl)c(CCl)nc3ccc(Oc4ccccc4)cc23)c1` yielded a growth of 90.7%. Compound `Cc1c(-c2cnc3ccc(Cl)cc3c2C(=O)O)nnn1-c1ccc(Cl)cc1` has a growth of 97.1%. For `N#CSCc1cc(Cl)c(CSC#N)cc1Cl`, the growth was 120%. `C=C(CNCCc1ccc(O)cc1)[C@@H]1CC[C@]2(CO)CC[C@]3(C)[C@H](CC[C@@H]4[C@@]5(C)CCC(N)C(C)(C)[C@@H]5CC[C@]43C)[C@@H]12` (stereo not given in full) was tested, and the growth was -66.6% (active). `Cc1c(C(=O)C(SC(=S)N2CCOCC2)SC(=S)N2CCOCC2)nnn1-c1ccc([N+](=O)[O-])cc1` gave a growth of 96.5%. `CC(C)=CC(=O)C1C(=O)c2ccccc2C1=O` gave a growth of 106%. In the case of `CCC(C)C(N)C(=O)NC(CC(C)C)C(=O)N1CCCC1C(=O)NC(Cc1c[nH]c2ccccc12)C(=O)NC(CCCCN)C(=O)NC(Cc1c[nH]c2ccccc12)C(=O)N1CCCC1C(=O)NC(Cc1c[nH]c2ccccc12)C(=O)NC(Cc1c[nH]c2ccccc12)C(=O)N1CCCC1C(=O)NC(Cc1c[nH]c2ccccc12)C(=O)NC(CCCNC(=N)N)C(=O)NC(CCCNC(=N)N)C(N)=O` (stereo not given), the growth was 106%. In the case of `CO[C@H]1CC(c2ccc[nH]2)=N[C@]12O[C@@H](C)C[C@@H]1CCCCCCCc3ccc([nH]3)[C@H]12`, the growth was 11.2%. For `Cc1csc(Nc2nc(-c3cccc(Cl)c3)nc(C(Cl)(Cl)Cl)n2)n1`, the growth was 1.73% (active). With `O=c1ccc2c(ccc3ncccc32)o1` the growth was 98.2%. For `COc1cccc(/C=C/C(=O)/C=C(/C=C/c2cccc(OC)c2OC)OB(F)F)c1OC`, the growth was 88.7%. In the case of `CCOC(=O)CCC(=O)P(=O)(O)O`, the growth was 96.9%. `Cc1ccc(C(F)(F)F)cc1N1CCN(C(=O)[C@H]2C[C@H]2c2ccc(C(F)(F)F)nc2)CC1` was tested, and the growth was 81.5%. With `CS(=O)(=O)Nc1cc(-c2ccc3ncnc(Nc4cccc(Cl)c4)c3c2)cnc1Cl` the growth was -13.4% (active). For `Nc1n[nH]c2cccc(C#Cc3cccc(C(=O)Nc4ccc(Cl)c(C(F)(F)F)c4)c3)c12`, the growth was 71.3%. With `O=C(Nc1cccc(Cn2c(=O)[nH]c3ccc(Oc4ncccn4)cc3c2=O)c1)c1cccc(Cl)c1` the growth was 55.5%.
